Screen size: about 52,000 sequences; about 3,800 (7.3%) were called active. Rule as the data show it: active = GI50 up to about 1.1 µM and inactive = higher. A selection follows. Entries with a potency or affinity are not part of this list.
What follows are substances tested on HOP-92.

Q: Which GI50 does the source give for “[Bis(aminomethyl)diethylsilane]tetrachloroplatinum(IV), CHEMBL2146203” here?
A: Its GI50 is 4.25 µM.

Q: How did the GI50 turn out when “[Bis(aminomethyl)dimethylsilane]dichloroplatinum (II), CHEMBL2146201” was run?
A: Its GI50 is 29.4 µM.

Q: Which GI50 does the source give for “[Bis(aminomethyl)pentamethylenesilane]dichloropaltinum(II), CHEMBL2146202” here?
A: Its GI50 is 40.4 µM.

Q: How did the GI50 turn out when “[Bis(aminomethyl)dimethylsilane]tetrachloroplatinum(IV), CHEMBL2146190” was run?
A: Its GI50 is 14.4 µM.

Q: How did the GI50 turn out when “[Bis(aminomethyl)tetramethylenesilane]dichloropaltinum(II), CHEMBL2146205” was run?
A: The GI50 was 28.4 µM.

Q: Which GI50 does the source give for “mu-(1,7-nanodiamine-N,N')bis-(cis-aminedichloroplatimum (II)), CHEMBL2146215” here?
A: Its GI50 is 41.8 µM.

Q: Which GI50 does the source give for “cis-Bis[[(trimethylsilyl)methyl]amino]tetrachloroplatinum(IV), CHEMBL2146191” here?
A: Its GI50 is 3.11 µM.

Q: Which GI50 does the source give for “[Bis(aminomethyl)pentamethylenesilane]tetrachloropaltinum(IV), CHEMBL2146204” here?
A: The GI50 was 24.2 µM.

Q: How did the GI50 turn out when “[Bis(aminomethyl)ethylmethylsilane]tetrachloroplatinum(IV), CHEMBL2146192” was run?
A: Its GI50 is 21.3 µM.

Q: For “[Bis(aminomethyl)tetramethylenesilane]tetrachloropaltinum(IV), CHEMBL2146189”, which GI50 is on record?
A: Its GI50 is 21.5 µM.

Q: With CISPLATIN, CHEMBL11359 as the substance, how does the GI50 read?
A: Its GI50 is 3.74 µM.

From ChEMBL document CHEMBL1201862, “PubChem BioAssay data set” (2004)
